Assay results published in PubChem BioAssay (NCATS).
Several values for one entry are separate records, joined by “and”; a condition that tells them apart may be missing. Identical values can stand only once. Records with an inconclusive call do not appear. Activity calls are given as the source filed them. The call rests on the fitted dose curve; in most records, active means well fitted cell-killing curve with a large enough effect; inconclusive means small, poorly fitted or top-dose-only effect, or effect the other way; inactive means no such curve, though single readings can be large or run the other way.

Assay: Viability qHTS for spleen associated tyrosine kinase inhibitor (SYKi) drug resistant MV4-11 cells (AID 1963824); further: nearly all actives have a fitted effect of over 35% in size
Details: SYKi-resistant MV4-11 viability, CellTiter-Glo, 72 h; series mostly up to 45 µM; viability, % of control: at the top concentration
Procedure, shortened: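 SYK-inhibitor-resistant MV4-11 AML cells were seeded at 500 per well onto compound and cultured 72 hours (37 °C, 5% CO2). CellTiter-Glo was then added, and after 10 min at room temperature, luminescence gave viability.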
Potency means the concentration at half of the fitted maximal effect.

Structure (SMILES)	Potency	viability, % of control
CC(=O)c1cc(C(=O)N[C@@H](C)Cn2ccc(-c3ccc(C#N)c(Cl)c3)n2)[nH]n1	14.6 µM (active)	–
N#Cc1ccc(COc2ccc(-c3cccc4nc(NC(=O)C5CC5)nn34)cc2)cn1	0.651 µM (active)	–
Cc1cc(N(C)C)ccc1-c1nc2ccc(-c3nc4ccc(N5CCN(C)CC5)cc4[nH]3)cc2[nH]1	0.184 µM (active)	–
C/C(=N\NC(=S)N1CCC1)c1ccccn1	0.0074 µM (active)	–
C[C@]1(C(=O)Nc2ccc(F)nc2)CCCN1c1nc(Nc2cc(C3CC3)[nH]n2)c2cccn2n1	1.64 µM (active)	–
C=C(C=O)[C@]1(O)C[C@@]2(C)C(=CC1=O)C=C[C@H](OC(=O)/C=C/C=C/[C@H](C)CC)[C@@H]2C	0.796 µM (active)	–
CC(C)[C@H]1CCC(CO)=C[C@@H]1/C=C(\CO)C(=O)O	–	79% (inactive)
N#Cc1ccc(-c2cnc3[nH]cc(NC(=O)c4cccnc4)c3c2)cc1	0.92 µM (active)	–
CC(C)C(=O)OC[C@H]1O[C@H](O[C@H]2O[C@H](CO)[C@@H](O)[C@H](O)[C@H]2O)[C@H](O)[C@@H](O)[C@@H]1O	–	109% [at 17.3 µM] (inactive)
CCOc1ccc(-c2cc(NC(=O)c3c(F)cccc3F)c(C(=O)O)s2)cc1	–	25.1% (inactive)
Cc1c(OCc2cccc(-c3ccc(C(=O)O)cc3)c2)cc2c(c1C)C(=O)C(C1CCCC1)C2 (configuration not stated)	–	83.2% (inactive)
CC(C)C[C@@H]1NC(=O)[C@@H](Cc2ccccc2)NC(=O)C(CCCCCC(=O)C2CO2)NC(=O)[C@@H]2CCCCN2C1=O (some centres not stated)	0.0126 µM (active)	–
CCc1cnn2c(NCc3ccc[n+]([O-])c3)cc(N3CCCCC3CCO)nc12 (configuration not stated)	0.0065 µM (active)	–
C/C=C/C=C/C(=O)OC1CC/C=C/C(O)C(O)C(CCC)OC1=O (configuration not stated)	–	65.4% (inactive)
COc1c2c(c(C)c3c1C(=O)OC3)OC1(C)CC(O)C34OC(OC)(CC(O)C3(C)C1C2)OC4(C)C (configuration not stated)	10 µM (active)	–
COc1c(-c2ccc3cc(NS(C)(=O)=O)ccc3c2)cc(-n2ccc(=O)[nH]c2=O)cc1C(C)(C)C	16.4 µM (active)	–

Structure (SMILES)	Potency	viability, % of control
CC1CCC2C(C(=O)O)=CC3(O)CC(C)(C)CC123 (configuration not stated)	–	72.4% (inactive)
NC(=O)c1cnc(-c2ccc(C3(N)CCC3)cc2)c(-c2ccccc2)c1	20.9 µM (active) and 580 nM (active)	–
CC1=CC2/C=C(\C)CCC(O)C(=O)C(O)CC(=O)C23C(=O)NC(CC(C)C)C3C1C (configuration not stated)	11.2 µM (active)	–
CCCCC1CCN(CCCN2C(=O)CCc3ccccc32)CC1	2.59 µM (active)	–
Cc1ccc2[nH]c(=O)c(C3=NN(C(=O)CCC(=O)O)C(c4ccc(Br)cc4)C3)c(-c3ccccc3)c2c1 (configuration not stated)	23.1 µM (active)	–
NCCCNc1ccc(Nc2nccc(Nc3cc(C4CC4)[nH]n3)n2)cc1	0.164 µM (active)	–
COc1cc2nc(N3CCC(N4CCCCC4)CC3)nc(NC3CCCCCC3)c2cc1OC	1.03 µM (active)	–
Cc1cc(Nc2nc(NC(C)c3ccc(F)cc3)c(C#N)cc2F)n[nH]1 (configuration not stated)	0.461 µM (active)	–
Oc1ccc([C@H]2COc3cc(O)ccc3C2)cc1	13 µM (active)	–
COCC1OC(n2cnc3c(=O)[nH]cnc32)C(O)C1O (configuration not stated)	–	103% (inactive)
Cc1cc(C)cc(Oc2ccc(CNC(=O)[C@H](C)N)cc2C)c1	16.6 µM (active)	–
COc1cc(CNC(=O)CCCC/C=C/C(C)C)ccc1O	18.4 µM (active)	–
CC(=O)OC12CC(C)C(O)C1/C=C(/COC1OC(CO)C(O)C(O)C1O)CCC1C(/C=C(\C)C2=O)C1(C)C (configuration not stated)	–	94.3% [at 17.3 µM] (inactive)
CC1CC(C(O)C(C)(C)O)OC2CC3(C)C4(C)CCC5C(C)(C)C(=O)CCC5(C)C4CCC3(O)C12O (configuration not stated)	11.2 µM (active)	–
CC(=O)O[C@@H]1[C@@H](O)[C@H](C)O[C@@H](O[C@H]2[C@@H]3C=CO[C@@H](O[C@@H]4O[C@H](CO)[C@@H](O)[C@H](O)[C@H]4OC(C)=O)[C@@H]3[C@@]3(CO)O[C@@H]23)[C@@H]1OC(=O)/C=C/c1ccc(O)cc1	–	92.7% [at 17.3 µM] (inactive)
C[C@@H]1CCCN1CCc1cc2cc(-c3ccc(C#N)cc3)ccc2o1	20.6 µM (active)	–
